aSyn 5UTR act: Activators via SNCA 5'UTR binding, MLPCN. alpha-synuclein 5'UTR reporter, activators screen. activity score, % (tested at 7.5 µM), hits read low. 7.1% of 300,000 active; in the data active = activity score below about -60%
Of the large screens only hits and unclear results are named; the others gave an inactive call. Only a sample is shown.

O=C1c2cccc3cc([N+](=O)[O-])cc(c23)C(=O)N1CCN1CCCC1	none
CCOc1ccc(-n2nc3ccc(NC(=O)c4ccc5c(c4)OCCO5)cc3n2)cc1	none
c1ccc(Oc2cc(-c3ccccc3)ncn2)cc1	aSyn 5UTR act -124
c1ccc(-n2cnc3cc(NCc4cccs4)ccc32)cc1	aSyn 5UTR act -167
CCOc1ccc2nc(SCc3cccc(C)c3)nc(C)c2c1	aSyn 5UTR act -129
O=[N+]([O-])c1ccc(N2CCN(c3ccccc3)CC2)nc1	aSyn 5UTR act -76
CCCC(=O)Nc1ccc(-c2cn3cccnc3n2)cc1	aSyn 5UTR act -85
COc1ccc2c(=O)c3ccccc3oc2c1	aSyn 5UTR act -147
C/C(=N\NC(=O)c1c[nH]c2ccccc12)c1ccc(C)s1	aSyn 5UTR act -186
COCc1nc(-c2ccc(-c3ccccc3)nc2OC)no1	aSyn 5UTR act -100
CCc1ccc2[nH]c(=O)c(CN(CCN(CC)CC)C(=O)Nc3ccccc3OC)cc2c1	aSyn 5UTR act -62
Cc1ccc(C(=O)Nc2cc3ccccc3oc2=O)cc1	none
CSc1ccccc1NC(=O)c1cc(-c2ccc3c(c2)OCO3)on1	aSyn 5UTR act -128.0
COc1ccc(Br)cc1/C=C/C(=O)Nc1ccc(C)cc1	aSyn 5UTR act -86.3
O=c1cc(-c2cccs2)oc2ccc(Cl)cc12	aSyn 5UTR act -177.6
CC(C)(C)c1ccc(-c2noc(-c3ccc4c(c3)CCO4)n2)cc1	aSyn 5UTR act -157
CCCCCCCC(=O)Nc1ccc(C(=O)N/N=C/c2cccc([N+](=O)[O-])c2)cc1	none
Cc1c([N+](=O)[O-])c(C(=O)Nc2ccc3c(c2)OCCO3)nn1C	aSyn 5UTR act -140
COc1ccc2nc(C)cc(SCC(=O)N/N=C/c3cccc4ccccc34)c2c1	none
Cn1c(CN2CCCC2)nc2cc(NC(=O)c3ccco3)ccc21	aSyn 5UTR act -116
CC(=O)Nc1cccc(C(=O)OCC(=O)N2CCC(c3ccccc3)=N2)c1	aSyn 5UTR act -89
O=C(c1cc(-c2ccccc2O)on1)N1CCOCC1	aSyn 5UTR act -115.4
CCc1c(C)nc2cc(-c3cccc(Br)c3)[nH]n2c1=O	aSyn 5UTR act -199
O=C(Nc1ccccc1C(F)(F)F)c1cc2ccccc2o1	aSyn 5UTR act -209
O=C(Nc1ccccc1)c1ccc(NC(=O)C2CC2)cc1	aSyn 5UTR act -105.3
C/C(=N/Nc1ccccc1[N+](=O)[O-])c1ccc(C)c([N+](=O)[O-])c1	aSyn 5UTR act -166
C=CCc1cccc(/C=N/NC(=O)CNc2ccccc2)c1O	none
N/C(=N\OC(=O)Nc1ccccc1)c1ncc([N+](=O)[O-])s1	aSyn 5UTR act -94
Cc1cccc(NC(=O)NC(=O)c2ccccc2)n1	aSyn 5UTR act -139
Cc1ccc(NC(=S)N2CCCC2)cc1	aSyn 5UTR act -64
O=C(COc1ccc2oc(-c3ccccc3)cc(=O)c2c1)NCc1ccco1	aSyn 5UTR act -127
O=C(/C=C/c1ccco1)Nc1cccc2cccnc12	aSyn 5UTR act -168
O=C(CN1C(=O)c2ccccc2S1(=O)=O)c1ccccc1Cl	none
CCN1CCN(C(=O)c2cc3c(s2)-c2c(C)cccc2OC3)CC1	aSyn 5UTR act -141
CCCCCCCCCn1c2c(c(=N)c3c1CCC3)CCCC2	none
COc1ccc(N2C(=S)NC3N2C(=S)NC3(C)c2ccccc2)cc1 (configuration not stated)	aSyn 5UTR act -93
N#Cc1cc2c(nc1SCC(=O)N1CCOCC1)CCCCC2	aSyn 5UTR act -64.6
Cn1nc(-c2ccc(Cl)cc2)c2cc(C(=O)NCCN3CCOCC3)sc21	aSyn 5UTR act -107
COc1ccccc1N1CCN(c2ccnc3cc(Cl)ccc23)CC1	none
COc1ccccc1NC(=O)c1cnc(Nc2ccccc2OC)c2ccccc12	none
O=C(Nc1ccccc1)ON=C1c2ccccc2-c2ccccc21	aSyn 5UTR act -106.1
O=C(CC(Nc1ccc(F)cc1)C(=O)OCC(=O)c1cccs1)c1ccccc1 (configuration not stated)	aSyn 5UTR act -113
COc1ccccc1-c1c(C(F)(F)F)oc2cc(OS(C)(=O)=O)ccc2c1=O	aSyn 5UTR act -101
C/C(=N\NC(=O)CSc1nc(C)[nH]c1[N+](=O)[O-])c1ccc(F)cc1	aSyn 5UTR act -109
O=[N+]([O-])c1cccnc1Oc1ccc(C2SCCS2)cc1	aSyn 5UTR act -106
Cn1c(CNc2ccccc2)nc2ccccc21	aSyn 5UTR act -113
CC1CN(c2ccc([N+](=O)[O-])c(NCCOc3ccc(Cl)cc3)c2)CC(C)N1 (configuration not stated)	none
CC(=NC1CCCCC1)C1=C(O)c2ccccc2C1=O	aSyn 5UTR act -121
CCC1CCC(C(=O)NC(C(=O)Nc2ccc3c(c2)OCCO3)C(C)C)CC1 (configuration not stated)	aSyn 5UTR act -84
Cc1ccc(NC(=O)c2ccc(OC(=O)c3cc4ccccc4o3)cc2)cc1	aSyn 5UTR act -124
O=[N+]([O-])c1ccc(N=Cc2sc3ccccc3c2O)cc1	aSyn 5UTR act -68
CCOC(=O)N1CCC(=NNc2nc3ccccc3s2)CC1	aSyn 5UTR act -112
Cc1ccc(/C=C/C(=O)Nc2nccs2)o1	aSyn 5UTR act -157
COc1ccc2nc(SCc3ccccc3C)nc(C)c2c1	aSyn 5UTR act -107
Cc1ccc(C(=O)Nc2ccc(CN3CCS(=O)(=O)CC3)cc2)cc1C	aSyn 5UTR act -78
Cc1ccccc1CN1CCN(c2nc3ccccc3s2)CC1	aSyn 5UTR act -146
N/C(=N\OC(=O)c1cccc2ccccc12)c1cccc([N+](=O)[O-])c1	aSyn 5UTR act -123
